# Test results taken from publication PMC4336329 (PLoS ONE, 2015).
# Out of some 310,000 compounds screened, about 14,000 (4.5%) showed an effect of 50% or more. The effect is printed as a negative number. The sample as a whole holds a higher share of strong results than the screen did.
# Target: human ether-à-go-go-related gene (hERG) potassium channel (human, UniProt Q12809)
# Experiment: primary screen, population patch clamp on CHO cells stably expressing hERG; higher = less effect of the substance
# 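Note: peak tail current of the secondary pulse compared with the same well before compound.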
# human ether-à-go-go-related gene (hERG) potassium channel, sequence (Q12809 whole entry, looked up): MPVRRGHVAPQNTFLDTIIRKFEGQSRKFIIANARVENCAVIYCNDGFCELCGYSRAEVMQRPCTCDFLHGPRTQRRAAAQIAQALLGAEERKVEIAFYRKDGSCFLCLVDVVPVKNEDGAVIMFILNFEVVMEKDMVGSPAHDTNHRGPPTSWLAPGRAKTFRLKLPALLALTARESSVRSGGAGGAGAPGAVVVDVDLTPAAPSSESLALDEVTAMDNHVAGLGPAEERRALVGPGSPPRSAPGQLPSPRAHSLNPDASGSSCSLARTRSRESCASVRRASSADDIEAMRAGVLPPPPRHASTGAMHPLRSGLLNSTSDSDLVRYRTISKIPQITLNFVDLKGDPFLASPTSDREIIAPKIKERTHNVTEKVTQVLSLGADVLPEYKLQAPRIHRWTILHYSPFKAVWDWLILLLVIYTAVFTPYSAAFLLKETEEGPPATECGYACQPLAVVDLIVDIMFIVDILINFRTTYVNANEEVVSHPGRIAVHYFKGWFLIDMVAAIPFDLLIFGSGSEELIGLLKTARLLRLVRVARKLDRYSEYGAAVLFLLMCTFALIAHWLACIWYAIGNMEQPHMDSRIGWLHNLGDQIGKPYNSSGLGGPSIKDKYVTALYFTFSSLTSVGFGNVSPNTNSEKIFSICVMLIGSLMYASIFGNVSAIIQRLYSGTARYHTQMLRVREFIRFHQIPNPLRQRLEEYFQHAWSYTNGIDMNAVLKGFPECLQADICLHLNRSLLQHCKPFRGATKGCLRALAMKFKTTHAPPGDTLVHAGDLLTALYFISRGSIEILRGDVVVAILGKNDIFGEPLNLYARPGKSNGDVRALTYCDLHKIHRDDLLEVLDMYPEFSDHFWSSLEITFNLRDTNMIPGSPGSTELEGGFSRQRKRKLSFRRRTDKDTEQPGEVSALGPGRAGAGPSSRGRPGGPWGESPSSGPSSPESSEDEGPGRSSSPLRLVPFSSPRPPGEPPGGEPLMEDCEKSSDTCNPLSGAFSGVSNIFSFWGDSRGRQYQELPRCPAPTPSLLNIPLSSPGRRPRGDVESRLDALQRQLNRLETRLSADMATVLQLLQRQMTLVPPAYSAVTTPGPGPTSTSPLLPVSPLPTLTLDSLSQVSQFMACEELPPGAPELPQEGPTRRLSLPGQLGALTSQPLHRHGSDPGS
row,SMILES,"hERG current change (%, negative = inhibition) at 10uM [%]"
1,N#CCCN1CCN(C(=S)c2ccc(-c3cc(Cl)ccc3Cl)o2)CC1,-12.3
2,Cc1ccc(S(=O)(=O)NCCSc2ccccc2)cc1[N+](=O)[O-],-0.246
3,Cc1ccc(NC(=O)c2ccn(C)n2)c(Br)c1,0.15
4,CCOC(=O)c1nn(-c2ccc(C)cc2)c(=O)cc1OCC(=O)Nc1cc(C)ccc1OC,-2.12
5,O=C(NCCCn1ccnc1)c1cn(Cc2ccc(F)cc2)nn1,-9.7
6,CCOc1cccc(=[NH+]C2CCCCC2)c2c(C)[nH]c(C)c12.[O-][Cl+3]([O-])([O-])[O-],-70.3
7,CCCCC(=O)NC(c1ccc(OC)c(OC)c1)c1c(O)ccc2ccccc12 (centres unmarked),-13.7
8,Cc1ccc(NC(=O)/C=N/OCC(=O)NCc2ccccc2Cl)cc1,2.92
9,CCOC(=O)c1ccc(CS(=O)c2ccc(Cl)cc2)o1 (centres unmarked),-3.47
10,S=c1[nH]c2ccc(Cl)cc2s1,21.1
11,O=C(Nc1ccc(N2CCN(C(=O)c3ccccc3)CC2)cc1)c1ccc(Br)o1,-75.9
12,CC1CN(CCCCSc2ccccc2)CC(C)O1.Cl (centres unmarked),-8.71
13,Cc1cccc(C)c1OCC(=O)N/N=C/c1cc2c(cc1[N+](=O)[O-])OCO2,-4.6
14,CCOC(=O)C1CCN(CCC(=O)Nc2ccc(C)c(C)c2)CC1,-54.2
15,O=C(O)CC1(CC(=O)NCc2ccc(Cl)cc2)CCCCC1,8.75
16,C=CCc1ccc(OCCn2nnc3ccccc32)c(OC)c1,-12.8
17,COCCn1c(=O)c2c(nc3n2CCCN3CCc2ccccc2)n(C)c1=O,-31.2
18,Cc1cc(=O)c2cc(C(=O)c3ccccc3)ccc2[nH]1,-4.4
19,CCOCCCn1c(SCC(=O)NCc2ccc3c(c2)OCO3)nc2ccccc2c1=O,-59
20,COc1ccccc1NC(=O)CSc1nnc(CNC(=O)COc2ccc(Cl)cc2)o1,-43.7
21,COc1ccccc1NC(=O)c1ccc(-n2ccnc2)c([N+](=O)[O-])c1,15.1
22,Cc1cccn2c(=O)c(/C=C(\C#N)C(N)=O)c(N3CCCCCC3)nc12,-13.2

row,SMILES,"hERG current change (%, negative = inhibition) at 10uM [%]"
1,O=[N+]([O-])c1ccc(SCCc2cc[nH+]cc2)cc1.[Cl-],-53.7
2,O=C(Cn1cccc1C(=O)c1ccccc1)NCCCN1CCOCC1,13.4
3,COc1ccccc1NC(=O)Nc1nc(CC(=O)Nc2cc(F)ccc2F)cs1,-2.13
4,CCCC(=O)Nc1ccc2c(c1)nc1n2CCOC1,6.13
5,COc1ccc(NC(=O)CCCn2c(=O)c3sccc3n(Cc3cccc(C)c3)c2=O)cc1,12.7
6,CCCCC1=CC2=CC(=O)C(C)(OC(=O)CC)C(=O)C2=CN1C1CCCCC1 (centres unmarked),-38
7,COc1ccc(CN(C)CC2CCCN(CCc3ccc(F)cc3)C2)c(OC)c1OC (centres unmarked),-74.8
8,CCOC(=O)N1CCC(NC(=O)c2cccc3c2C(=O)N(CCOC)C3)CC1,-1.34
9,Cn1cnnc1SC(C(=O)Nc1cc(Cl)cc(Cl)c1)c1ccccc1 (centres unmarked),20.9
10,OC(CN1CCC(Cc2ccccc2)CC1)C(F)(F)F (centres unmarked),5.97
11,CCC(Oc1ccccc1)C(=O)Nc1ccc(C)c(S(=O)(=O)N2CCOCC2)c1 (centres unmarked),-18
12,Cc1ccccc1Nc1nc(N)nc(CSc2ccccc2)n1,-21
13,COc1ccc(NC(=O)c2cc([N+](=O)[O-])ccc2N2CCN(C)CC2)cc1,-43.4
14,CCOCCCn1c(SCc2nc3ccccc3s2)nc2ccccc2c1=O,-2.07
15,CN(C)Cc1c(-c2ccc(Cl)cc2)nc2ccccn12,0.0702
16,CCOc1ccc(C2NCCc3cc(OC)c(OC)cc32)cc1OC (centres unmarked),12.3
17,C[C@@H](O)c1nc2ccccc2n1N,9.12
18,O=C(C1Cc2ccccc2CN1S(=O)(=O)c1ccc(F)cc1)N1CCCCC1 (centres unmarked),-13.2
19,O=C(NCCCN1CCN(CCCNC(=O)c2ccc(F)cc2)CC1)c1ccc(F)cc1,-51.1
20,COc1ccc(C(=O)Nc2ccc(-c3nnn(CC(=O)N4CCN(C(=O)c5ccco5)CC4)n3)cc2)cc1,7.09
21,COc1cccc(NC(=O)Cn2c(-c3cncs3)nc3ccccc32)c1,-23.9
22,OCCN1CCN(c2ncnc3c2sc2nc(N4CCOCC4)c4c(c23)CCC4)CC1,-22.1

row,SMILES,"hERG current change (%, negative = inhibition) at 10uM [%]"
1,O=C(c1ccc(N2CCCCC2)c([N+](=O)[O-])c1)N1CCOCC1,-22.6
2,CCOC(=O)c1c(-c2ccccc2Cl)csc1NC(=O)CSc1nc(C)cc(=O)[nH]1,4.37
3,CC(C)Oc1cccc(C(=O)C2CCCN(C(=O)c3ccoc3)C2)c1 (centres unmarked),-14.7
4,COc1ccc(N2CCN(C(=O)c3ccc4c(c3)OCO4)CC2)cc1,-21.7
5,CCN(C(=O)COc1ccccc1[N+](=O)[O-])C1CCS(=O)(=O)C1 (centres unmarked),0.104
6,CCOc1ccc(CN(C)C(=O)[C@H](Cc2ccccc2)NC(=O)OCc2ccccc2)cc1OC,-15.7
7,O=C(NC1CCCC1)C1CCN(C(=O)c2cccc(Cl)c2)CC1,-6.41
8,CC(C)(C)C1CCc2c(sc(NC(=O)c3cccs3)c2C(=O)N2CCCCC2)C1 (centres unmarked),7.32
9,COc1cc(CNCCCN2CCOCC2)ccc1OCC(=O)Nc1cccc(C(F)(F)F)c1.Cl,-56.6
10,CCn1cc(CN2CCCC(C(=O)c3cccc(OC)c3)C2)c(C)n1 (centres unmarked),-21.3
11,COCCNC(=S)N/N=C1\CC(C)CC(C)(C)C1 (centres unmarked),6.32
12,Cc1cc(Nc2n[nH]c(N)c2C#N)ccc1F,-70.2
13,COc1ccc(-c2csc(N(CCCN(C)C)C(=O)c3ccccc3Cl)n2)cc1.Cl,-67.3
14,CNC(=O)COC(=O)c1cccnc1SC,3.53
15,Cc1ccc2[nH]c(=O)c(CNS(=O)(=O)c3ccccc3)c(-c3ccccc3)c2c1,16.2
16,O=C(CN1C(=O)NC2(CCCCC2)C1=O)Nc1cc(C(F)(F)F)ccc1N1CCCCC1,-1.7
17,N#Cc1ccc(OCC(=O)Nc2cc(S(=O)(=O)N3CCCCC3)ccc2N2CCCCC2)cc1,-13.3
18,Cn1c(C(C#N)/C(=N\S(=O)(=O)c2cccs2)c2ccccc2)nc2ccccc21 (centres unmarked),2.46
19,CCCSc1nnc(-c2cccc(S(=O)(=O)N(C)C)c2)n1-c1cc(OC)ccc1OC,-68.2
20,Cc1ccc(-c2cc(C(=O)N3CCOCC3)c3cc(C)ccc3n2)cc1,-4.82
21,COc1ccc(C(=O)NCc2ccccc2OC)c(OC)c1,-11.6
22,CS/C(=N\NC(N)=O)c1ccccc1,-8.24

row,SMILES,"hERG current change (%, negative = inhibition) at 10uM [%]"
1,COc1ccc(OCC(=O)Nc2cc(-c3nn4c(C)nnc4s3)ccc2C)cc1,-4.85
2,Nc1ccc(C(=O)OCC(=O)c2cccc([N+](=O)[O-])c2)cc1,39.8
3,Cc1cc(C)cc(N(CC(=O)NCc2cccnc2)S(C)(=O)=O)c1,-1.95
4,O=C(COc1ccc(-n2ccnc2)cc1)Nc1cccc(Cl)c1,-38.9
5,CCCCn1c(N)c(N(Cc2ccccc2OC)C(=O)c2cc(=O)[nH]c3ccccc23)c(=O)[nH]c1=O,17.1
6,C=CCOCCN(C)C1=NS(=O)(=O)c2cc([N+](=O)[O-])ccc21,-19.8
7,CC(=O)c1ccc(OCC(O)CN2CCCC(C)C2)cc1.Cl (centres unmarked),-1.2
8,Cc1cc(OCC(=O)N2CCCC2)ccc1Cl,-0.71
9,Cc1cc(=O)oc2cc(OCC(=O)OCC(=O)N(CCC#N)c3ccccc3)ccc12,6.04
10,CCn1ccnc1CN1CCCC(C(=O)c2cccc(C(F)(F)F)c2)C1 (centres unmarked),-31.1
11,O=C(C1CCN(c2ncnc3c2nc2n3CCCCC2)CC1)N1CCN(c2cccc(Cl)c2)CC1,-36.7
12,CCNS(=O)(=O)c1ccc(NC(=S)N2CCc3ccccc32)cc1,22.9
13,CCOC(=O)C1CCCN(CCSc2ccc(C)cc2)C1.Cl (centres unmarked),-28.3
14,Cc1nnc2ccc(N3CCN(c4cccc(C(F)(F)F)c4)CC3)nn12,-61.8
15,CCOc1ccc(N(CC)S(=O)(=O)c2ccc3c(c2)oc(=O)n3C)cc1,-5.43
16,CCCCCCN1C=CC=C/C1=C/C=C(C#N)C#N,-76.5
17,CC1(C)CC(CC(=O)O)(c2ccc(F)cc2)CCO1 (centres unmarked),3.33
18,CCN(CC)CCOc1ncnc2c1oc1ccccc12,-39.1
19,CCNS(=O)(=O)c1ccc(CCC(=O)NCc2ccc(C)cc2)cc1,-53.1
20,COc1ccccc1C1CCN(c2cc(O)ccc2[N+](=O)[O-])CC1,4.65
